PubChem BioAssay (Tox21)
Activity calls are given as the source filed them.

Target: Glucocorticoid receptor (Homo sapiens) (UniProt P04150)
Assay: qHTS assay to identify small molecule agonists of the glucocorticoid receptor (GR) signaling pathway (AID 720691; active means well fitted activation curve with a large enough effect in the signal ratio in the repeat runs, not every such curve was filed as active; inconclusive means weak or mixed curves, or effect the other way; inactive means no such curve, though single readings can be large or run the other way; the % refers to the signal ratio; further: potency means the concentration at half of the fitted maximal effect)
Conditions: GR-bla HeLa, beta-lactamase reporter ratio, 18 h; series mostly up to 62.4 µM; activation: at the top concentration
Procedure, shortened: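 Steps: seed GR-bla HeLa cells, incubate 4 h at 37 C/5% CO2; pin-transfer DMSO-dissolved compounds; incubate 18 h at 37 C; add LiveBLAzer B/G FRET substrate; after 2 h at room temperature, measure fluorescence.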
On the % scale 0 is the no-effect control and ±100 the full control effect.

Chain of Glucocorticoid receptor (Homo sapiens) (P04150 whole entry, looked up): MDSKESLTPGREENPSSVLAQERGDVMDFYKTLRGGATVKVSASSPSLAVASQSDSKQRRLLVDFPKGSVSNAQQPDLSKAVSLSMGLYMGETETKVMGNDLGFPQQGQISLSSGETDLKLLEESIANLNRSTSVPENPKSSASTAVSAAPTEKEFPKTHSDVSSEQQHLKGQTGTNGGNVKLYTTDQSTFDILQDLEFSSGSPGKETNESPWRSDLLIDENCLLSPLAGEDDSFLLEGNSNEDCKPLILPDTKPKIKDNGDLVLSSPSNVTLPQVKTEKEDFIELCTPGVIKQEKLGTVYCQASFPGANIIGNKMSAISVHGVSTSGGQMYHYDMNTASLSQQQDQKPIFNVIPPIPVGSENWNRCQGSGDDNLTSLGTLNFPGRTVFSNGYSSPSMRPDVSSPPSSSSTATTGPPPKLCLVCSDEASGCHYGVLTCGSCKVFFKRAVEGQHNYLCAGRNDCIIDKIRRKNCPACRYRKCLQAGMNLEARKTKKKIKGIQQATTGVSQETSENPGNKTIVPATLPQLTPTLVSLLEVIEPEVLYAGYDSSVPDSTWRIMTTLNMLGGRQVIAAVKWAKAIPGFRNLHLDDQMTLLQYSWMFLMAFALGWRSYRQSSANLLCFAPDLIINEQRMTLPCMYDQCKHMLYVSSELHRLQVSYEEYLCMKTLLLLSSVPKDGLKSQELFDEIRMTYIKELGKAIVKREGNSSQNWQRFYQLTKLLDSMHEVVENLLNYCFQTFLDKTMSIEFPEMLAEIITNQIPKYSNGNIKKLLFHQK

| Structure (SMILES) | activation | Potency |
| --- | --- | --- |
| CC(=O)CCc1ccc(O)cc1 | 0.0635% (inactive) |  |
| CC(C)[N+](C)(C)CC(O)COc1cccc2ccccc12 (stereo not drawn) | 1.03% (inactive) |  |
| CC(O)CN(CCCN(C)C)CCCN(C)C (stereo not drawn) | 5.09% (inactive) |  |
| COC[C@H](c1ccc(C(F)(F)F)cc1)N1CCN(C2(C)CCN(C(=O)c3c(C)ncnc3C)CC2)C[C@H]1C | -1.64% (inactive) |  |
| OCCN1C[C@H](O)[C@@H](O)[C@H](O)[C@H]1CO | -0.417% (inactive) |  |
| [O-][N+](=Nc1ccccc1)c1ccccc1 |  | inactive |
| OCC(O)[C@@H](O)[C@H](O)[C@H](O)CO[C@H]1O[C@H](CO)[C@@H](O)[C@H](O)[C@H]1O (stereo partly drawn) | -1.52% (inactive) |  |
| CC(C)c1cccc(O)c1 | -1.1% [at 79.2 µM] (inactive) |  |
| CCc1cc(S(=O)(=O)O)c2cc(C(C)C)cccc1-2 | 4.59% (inactive) |  |
| O=C(O)C(O)[C@H](O)[C@@H](O)[C@H](O)[C@H](O)CO (stereo partly drawn) | -3.01% [at 79.2 µM] (inactive) |  |
| CCCCCCCCC=O | 0.167% (inactive) |  |
| C=C(C)C(=O)NCCCN(C)C | 0.272% (inactive) |  |
| CC(C)(O)C(=O)c1ccc(OCCO)cc1 | -8.64% (inactive) |  |
| N#CCN(CC#N)CCN(CC#N)CC#N | -0.631% (inactive) |  |
| COc1cccc(OC)c1 | -0.327% (inactive) |  |
| CCCCCCOC(=O)c1ccccc1O | -3.9% (inactive) |  |
| O=[N+]([O-])c1ccc(CCO)cc1 | -1.84% (inactive) |  |
| O=C(O)CCNC(=O)c1ccc(N=Nc2ccc(O)c(C(=O)O)c2)cc1 | -0.495% (inactive) |  |
| CC(C)c1cccc(C(C)C)c1N | -0.0032% (inactive) |  |
| CO[Si](OC)(OC)OC | 1.85% (inactive) |  |
| NS(=O)(=O)c1cc2c(cc1Cl)NC(CSCc1ccccc1)=NS2(=O)=O | -2.61% [at 29.2 µM] (inactive) |  |
| CCCCCCCCCCCCCCCCCCOCC(O)CO (stereo not drawn) |  | 952 nM [inconclusive] (active) |
| C=CCOc1nc(OCC=C)nc(OCC=C)n1 | 2.84% (inactive) |  |
| Cn1ccc2cc3c(cc21)CCN3C(=O)Nc1cccnc1 | 1.56% (inactive) |  |

Target: Glucocorticoid receptor (Homo sapiens) (UniProt P04150)
Assay: qHTS assay to identify small molecule antagonists of the glucocorticoid receptor (GR) signaling pathway (AID 720692; active means well fitted inhibition curve with a large enough effect in the signal ratio in the repeat runs, not every such curve was filed as active; inconclusive means weak or mixed curves, or effect the other way; inactive means no such curve, though single readings can be large or run the other way; the % refers to the signal ratio)
Conditions: GR-bla HeLa, beta-lactamase FRET ratio, dexamethasone-stimulated, 18 h; series mostly up to 58.5 µM; activity change, negative = inhibition: at the top concentration
Procedure, shortened: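 Antagonism was scored as loss of dexamethasone-driven (5 nM final) reporter signal in HeLa cells bearing a glucocorticoid response element–beta-lactamase construct, after 18 h compound exposure at 37 C and 2 h FRET substrate loading.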

| Structure (SMILES) | activity change, negative = inhibition | Potency |
| --- | --- | --- |
| CC(C)[N+](C)(C)CC(O)COc1cccc2ccccc12 (stereo not drawn) | 16% (inactive) |  |
| COC[C@H](c1ccc(C(F)(F)F)cc1)N1CCN(C2(C)CCN(C(=O)c3c(C)ncnc3C)CC2)C[C@H]1C | 10.6% (inactive) |  |
| OCCN1C[C@H](O)[C@@H](O)[C@H](O)[C@H]1CO | 11.5% (inactive) |  |
| [O-][N+](=Nc1ccccc1)c1ccccc1 |  | inactive |
| OCC(O)[C@@H](O)[C@H](O)[C@H](O)CO[C@H]1O[C@H](CO)[C@@H](O)[C@H](O)[C@H]1O (stereo partly drawn) | -17.7% (inactive) |  |
| CC(C)c1cccc(O)c1 | 2.71% [at 78.9 µM] (inactive) |  |
| CCc1cc(S(=O)(=O)O)c2cc(C(C)C)cccc1-2 | -0.453% (inactive) |  |
| O=C(O)C(O)[C@H](O)[C@@H](O)[C@H](O)[C@H](O)CO (stereo partly drawn) | -12.4% [at 78.9 µM] (inactive) |  |
| CCCCCCCCC=O | -17.8% (inactive) |  |
| CC(C)(O)C(=O)c1ccc(OCCO)cc1 | -3.27% (inactive) |  |
| N#CCN(CC#N)CCN(CC#N)CC#N | -9.07% (inactive) |  |
| COc1cccc(OC)c1 | 6.55% (inactive) |  |
| CCCCCCOC(=O)c1ccccc1O | 0.556% (inactive) |  |
| O=[N+]([O-])c1ccc(CCO)cc1 | -12.7% (inactive) |  |
| O=C(O)CCNC(=O)c1ccc(N=Nc2ccc(O)c(C(=O)O)c2)cc1 | -7.2% (inactive) |  |
| CC(C)c1cccc(C(C)C)c1N | -0.262% (inactive) |  |
| CO[Si](OC)(OC)OC | -14.3% (inactive) |  |
| NS(=O)(=O)c1cc2c(cc1Cl)NC(CSCc1ccccc1)=NS2(=O)=O | 13.6% [at 27 µM] (inactive) |  |
| C=CCOc1nc(OCC=C)nc(OCC=C)n1 | 0.893% (inactive) |  |
